CRFBP-R2 block: CRF-BP/CRF-R2 complex antagonism; hit rate 0.59% among 350,000; AID 588475; inhibition, % at 11.8 µM; HEK293 CRF-R2/CRF-BP, CRF-induced calcium fluorescence;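 active = inhibition of the ligand-induced calcium signal above about 50% at the single tested concentration, limit read from the data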
PABP polyA inh: PABP-poly(A) binding inhibition; AID 2014; inhibition, % at 35 µM; PABP-poly(A) RNA binding, fluorescence polarization; hit rate 1% among 290,000; P11940;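 note: calls also rest on retests at 20 µM and on dose response follow-up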
Target sequence (P11940 whole entry, looked up): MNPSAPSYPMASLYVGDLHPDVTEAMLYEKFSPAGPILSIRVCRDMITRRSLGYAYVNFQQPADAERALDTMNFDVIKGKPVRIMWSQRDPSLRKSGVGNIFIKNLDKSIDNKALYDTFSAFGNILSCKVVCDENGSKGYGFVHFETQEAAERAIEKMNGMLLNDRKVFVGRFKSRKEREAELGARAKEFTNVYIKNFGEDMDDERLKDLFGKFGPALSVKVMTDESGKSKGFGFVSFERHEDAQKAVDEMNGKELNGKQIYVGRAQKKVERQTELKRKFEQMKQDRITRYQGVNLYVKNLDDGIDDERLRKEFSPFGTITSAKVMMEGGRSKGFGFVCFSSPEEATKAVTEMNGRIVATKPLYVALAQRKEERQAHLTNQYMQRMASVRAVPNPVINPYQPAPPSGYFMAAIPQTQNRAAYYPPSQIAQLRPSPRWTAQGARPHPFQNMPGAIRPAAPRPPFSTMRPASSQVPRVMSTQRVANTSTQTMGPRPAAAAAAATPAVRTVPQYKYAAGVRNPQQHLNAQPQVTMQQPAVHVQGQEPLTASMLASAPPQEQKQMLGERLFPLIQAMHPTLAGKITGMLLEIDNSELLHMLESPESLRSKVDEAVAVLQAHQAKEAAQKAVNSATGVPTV
PABP1 MLLE inh: inhibitors of microRNA-mediated deadenylation, human PABP1 MLLE binding; inhibition, % at 20 µM; P11940; AID 588489; GST-MLLE / FITC-PAM2 fluorescence polarization; hit rate 0.36% among 360,000; in the data active = inhibition above about 35%, passing the limit was not always enough;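 note: plate controls were DMSO wells with GST-MLLE for no effect and wells lacking GST-MLLE protein for full effect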
eIF4H inh: inhibitors of RNA binding by human eIF4H; Q15056; eIF4H fluorescence polarization binding assay; inhibition, % at 35 µM; hit rate 0.94% among 290,000; AID 2012;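 note: calls also rest on retests at 20 µM and on dose response follow-up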
PHOSPHO1 block: blocks human PHOSPHO1 phosphatase activity. hit rate 1.1% among 290,000. AID 1565. inhibition, % at 13.3 µM. recombinant PHOSPHO1, absorbance phosphatase assay; in the data active = inhibition above about 60%
Active calls of the source: *. Shown are actives, neighbours in structure and some others; about 2.6% of the full set was active somewhere. Unless noted, the rule behind the calls is not given here.

What do the screens show for `Nc1nc2c(s1)C(=O)CC(c1ccccc1)C2` (centres undefined)?
CRFBP-R2 block: 6.0; PABP polyA inh: -3.8; PABP1 MLLE inh: 8.8; eIF4H inh: -15.5; PHOSPHO1 block: 60.1*

Results for Cc1nc2ccc(N=NC3=C(O)CC(C)(C)CC3=O)cc2s1 ?
CRFBP-R2 block: 21.8; PABP polyA inh: -3.5; PABP1 MLLE inh: -9.4; eIF4H inh: -14.4; PHOSPHO1 block: -1.5

Results for COc1cccc(-c2cc3nc(Nc4ccc(OC)c(OC)c4)n(C)c(=O)c3s2)c1 ?
PABP1 MLLE inh: -6.9

What do the screens show for `CCCC(C)C(=O)Nc1nc(C)c(-c2csc(Nc3cc(Cl)ccc3C)n2)s1` (centres undefined)?
CRFBP-R2 block: -12.4; PABP polyA inh: -1.0; PABP1 MLLE inh: -4.8; eIF4H inh: -1.7; PHOSPHO1 block: 74.3*

What do the screens show for `O=S(CC(O)(c1ccccc1)c1ccccc1)CC(O)(c1ccccc1)c1ccccc1`?
CRFBP-R2 block: -11.2; PABP1 MLLE inh: 8.0

Results for COc1ccc(-c2ccc(/C=N/NC(=O)Cc3nnc(N)s3)o2)cc1Cl ?
CRFBP-R2 block: 54.6*; PABP polyA inh: 11.7; PABP1 MLLE inh: -63.3; eIF4H inh: 21.2; PHOSPHO1 block: 12.2

How did O=[N+]([O-])c1ccc(NC(=S)NCc2ccncc2)cc1 do in these assays?
CRFBP-R2 block: 16.0; PABP polyA inh: 3.2; PABP1 MLLE inh: 9.1; eIF4H inh: -4.6; PHOSPHO1 block: 4.1

Results for NS(=O)(=O)c1ccc(NC(=O)CSc2ccccn2)cc1 ?
CRFBP-R2 block: -1.9; PABP polyA inh: -2.9; PABP1 MLLE inh: 2.7; eIF4H inh: -6.5; PHOSPHO1 block: 19.3

Results for O=[N+]([O-])c1cccc(S(=O)(=O)Nc2ccc(S(=O)(=O)N3CCCC3)cc2)c1 ?
CRFBP-R2 block: -11.9; PABP polyA inh: 8.7; PABP1 MLLE inh: -1.9; eIF4H inh: -0.7; PHOSPHO1 block: 30.1

How did Cc1nn2c3c(cnc2c1-c1ccccc1)C(=O)CCC3 do in these assays?
CRFBP-R2 block: 12.6; PABP polyA inh: -5.5; PABP1 MLLE inh: -4.8; eIF4H inh: -2.1; PHOSPHO1 block: -3.3

Results for Cc1cc(C(=O)Nc2ccc(N3CCCCC3)cc2)no1 ?
CRFBP-R2 block: -3.2; PABP polyA inh: -3.6; PABP1 MLLE inh: -9.6; eIF4H inh: 1.6; PHOSPHO1 block: 32.7

How did COC(=O)c1cc(Cl)ccc1NCC(N)c1ccccc1 (centres undefined) do in these assays?
PABP1 MLLE inh: 7.2

Results for O=C(NCc1ccc(C(F)(F)F)cc1)c1ccc(-c2cccnc2)c2ccoc12 ?
PABP1 MLLE inh: -0.1

How did Cc1cnn(CCC(=O)NNC(=S)Nc2ccccc2)c1 do in these assays?
CRFBP-R2 block: -2.2; PABP polyA inh: -3.2; PABP1 MLLE inh: -5.9; eIF4H inh: -11.2; PHOSPHO1 block: 59.7

Results for Cn1cc(/C=C2/SC(=O)N(CC(=O)Nc3ccc4c(c3)OCO4)C2=O)c2ccccc21 ?
CRFBP-R2 block: -10.7; PABP polyA inh: -2.7; PABP1 MLLE inh: 0.2; eIF4H inh: -2.3; PHOSPHO1 block: 15.3

How did O=C(O)c1ccc(N2C(=O)CSC2=S)cc1 do in these assays?
CRFBP-R2 block: 28.0; PABP1 MLLE inh: 31.9

What do the screens show for `O=C(CCN1C(=O)/C(=C\C=C\c2ccccc2)SC1=S)Nc1ccc(C(=O)O)cc1`?
CRFBP-R2 block: 10.9; PABP polyA inh: 49.1*; PABP1 MLLE inh: -10.1; eIF4H inh: 68.2*; PHOSPHO1 block: 17.4

Results for C=C(C)C(=O)Nc1cccc(C2=NOC3(C2)C[C@@H](C(N)=O)N(C(=O)CCCCC)C3)c1 (some centres undefined) ?
CRFBP-R2 block: 0.6; PABP polyA inh: 69.9*; eIF4H inh: 80.8*; PHOSPHO1 block: 30.9

What do the screens show for `COc1ccc(Nc2nc(N)nc(CSc3nnc(N)s3)n2)cc1`?
CRFBP-R2 block: -4.9; PABP polyA inh: -0.6; PABP1 MLLE inh: 1.5; eIF4H inh: 4.9; PHOSPHO1 block: 0.5

What do the screens show for `O=C(NCc1ccccc1)c1cc(C2COCCN2C(=O)OCCF)on1` (centres undefined)?
PABP1 MLLE inh: 2.3

Results for CCOc1ccc(NC(=O)CN(C)C(=O)c2ccc3c(c2)S(=O)(=O)N=C2CCCCCN23)cc1OCC ?
CRFBP-R2 block: 5.3; PABP1 MLLE inh: 8.0

What do the screens show for `O=c1cc(/C=C/c2cccs2)[nH]c2ccccc12`?
CRFBP-R2 block: 2.8; PABP polyA inh: 0.2; PABP1 MLLE inh: 11.0; eIF4H inh: -5.7; PHOSPHO1 block: -2.1

What do the screens show for `Cc1ccccc1NC(=O)CSc1[nH]c(=O)cc(C)c1C#N`?
CRFBP-R2 block: 11.9; PABP polyA inh: 52.0*; PABP1 MLLE inh: -42.8; eIF4H inh: 22.4*; PHOSPHO1 block: 32.6

How did CC(C)Nc1ncnc2c1ncn2[C@H]1CN(Cc2ccc(F)cc2)C[C@@H](CO)O1 do in these assays?
PABP1 MLLE inh: -0.8

How did CCC1S/C(=C(\C#N)C(=O)NCc2ccco2)N(c2ccc(Br)cc2)C1=O (centres undefined) do in these assays?
CRFBP-R2 block: 12.9; PABP polyA inh: 91.0*; PABP1 MLLE inh: 2.8; eIF4H inh: 73.3*; PHOSPHO1 block: -7.2

Results for CC1CCCCC1NC(=O)CN1C(=O)c2cccc(N)c2C1=O (centres undefined) ?
CRFBP-R2 block: -17.3; PABP polyA inh: active; PABP1 MLLE inh: 49.8*; eIF4H inh: 105.7*; PHOSPHO1 block: 32.6

How did N#Cc1c2c(c(-c3ccco3)[nH]c1=O)CCCC2 do in these assays?
CRFBP-R2 block: 6.5; PABP polyA inh: 14.7; PABP1 MLLE inh: 41.9*; eIF4H inh: 9.8; PHOSPHO1 block: -6.1

What do the screens show for `O=C(Oc1ccccc1)c1ccc(NC(=O)c2ccco2)cc1`?
CRFBP-R2 block: 78.6*; PABP polyA inh: 21.3; PABP1 MLLE inh: 18.5; eIF4H inh: -5.2; PHOSPHO1 block: 25.2

What do the screens show for `COc1ccc(C(=O)OCC(=O)Nc2cccc(S(=O)(=O)NC3=NCCCCC3)c2)cc1[N+](=O)[O-]`?
CRFBP-R2 block: -4.0; PABP1 MLLE inh: -10.9

Results for N=C1/C(=C\c2ccc(-c3cccc(Cl)c3)o2)C(=O)N=C2SC=C(c3ccccc3)N12 ?
CRFBP-R2 block: -21.7; PABP polyA inh: 18.7; PABP1 MLLE inh: -63.9; eIF4H inh: 4.5; PHOSPHO1 block: -4.5

Results for O=C(O)C(Cc1c[nH]c2ccccc12)NS(=O)(=O)c1cccc(Cl)c1Cl (centres undefined) ?
CRFBP-R2 block: 5.3; PABP polyA inh: 7.6; PABP1 MLLE inh: 0.2; eIF4H inh: 8.4; PHOSPHO1 block: 39.9

How did COc1cc2c(cc1OC)CN(C(=O)CC1CC3CCC1C3)CC2 (centres undefined) do in these assays?
CRFBP-R2 block: 20.2; PABP polyA inh: 11.5; PABP1 MLLE inh: 0.4; eIF4H inh: 4.3; PHOSPHO1 block: 8.7

What do the screens show for `O=C(Nc1cc(Cl)ccc1Cl)c1noc2c1CCCC2`?
CRFBP-R2 block: 20.7; PABP polyA inh: 16.9; PABP1 MLLE inh: 7.1; eIF4H inh: -7.3; PHOSPHO1 block: 13.0

What do the screens show for `CCC/C(=N/NC(=O)c1csc(C)c1C)c1ccc(Cl)s1`?
CRFBP-R2 block: -4.9; PABP polyA inh: 71.7; PABP1 MLLE inh: 6.2; eIF4H inh: active; PHOSPHO1 block: 5.5

Results for CCOC(=O)C1=C(C)NC(SCC(=O)Nc2nc(C)cs2)=C(C#N)C1c1cccs1 (centres undefined) ?
PABP polyA inh: -2.9; eIF4H inh: -8.5; PHOSPHO1 block: 76.4*

What do the screens show for `Cc1ccc(C)n1-c1ccc(C(=O)O)cc1`?
PABP polyA inh: 50.9*; eIF4H inh: 91.3*; PHOSPHO1 block: 11.3
